Reference: PubChem BioAssay (NCI)
About 83,000 compounds went through this panel and 20% of them were active in at least one assay; those are over-represented in the sample as a whole.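 Testing used 96-well plates and a 48-hour single-concentration exposure. Example: -40 means 40% of the starting cells died.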

What was measured:
Test in all cases: NCI-60 one-dose screen, 48 h (100 = growth as untreated, 0 = no growth, -100 = all killed); active = growth percent below 10; inactive = the rest
[1] = test system: HCT-15 colon; conditions: 10 µM
[2] = test system: HT29 colon; conditions: 10 µM
[3] = test system: SNB-75 CNS; conditions: 10 µM
[4] = test system: SNB-19 CNS; conditions: 10 µM
[5] = test system: U251 CNS; conditions: 10 µM
[6] = test system: PC-3 prostate; conditions: 10 µM
[7] = test system: SK-MEL-5 melanoma; conditions: 10 µM
[8] = test system: UACC-62 melanoma; conditions: 10 µM unless noted
[9] = test system: LOX IMVI melanoma; conditions: 10 µM
[10] = test system: SK-MEL-28 melanoma; conditions: 10 µM
[11] = test system: SK-MEL-2 melanoma; conditions: 10 µM
[12] = test system: EKVX NSCLC; conditions: 10 µM
[13] = test system: SN12C renal; conditions: 10 µM
[14] = test system: UO-31 renal; conditions: 10 µM
[15] = test system: TK-10 renal; conditions: 10 µM unless noted
[16] = test system: ACHN renal; conditions: 10 µM
[17] = test system: CAKI-1 renal; conditions: 10 µM
[18] = test system: CCRF-CEM leukemia; conditions: 10 µM
[19] = test system: MOLT-4 leukemia; conditions: 10 µM
[20] = test system: A498 renal; conditions: 10 µM

Measured: growth

COc1cc(C(N)=O)cc(OC)c1OC
inactive: [1] 101% | [2] 102% | [3] 86.6% | [4] 99.2% | [5] 96.5% | [6] 106% | [7] 106% | [8] 94.2% | [9] 104% | [10] 116% | [11] 114% | [12] 102% | [13] 96.1% | [14] 82.5% | [15] 111% | [16] 105% | [17] 91% | [18] 103% | [19] 84.5%

CC(C)OC(=O)c1cc(NC(=S)OC(C)C)ccc1Cl
inactive: [1] 87.8% | [2] 70.5% | [3] 109% | [4] 92.3% | [5] 96.6% | [6] 83.3% | [7] 44% | [8] 77.1% | [9] 93.4% | [10] 101% | [11] 96.4% | [12] 85.8% | [13] 93% | [14] 80.2% | [15] 86.1% | [16] 98.7% | [17] 53.6% | [18] 88.8% | [19] 75.7%

O=C(O)CCCCNC(=O)c1ccccc1
inactive: [1] 102% | [2] 101% | [3] 103% | [4] 108% | [5] 98.5% | [6] 100% | [7] 101% | [8] 110% | [9] 91.8% | [10] 111% | [11] 113% | [12] 103% | [13] 115% | [14] 100% | [15] 101% | [16] 115% | [17] 107% | [20] 91.4% | [18] 110% | [19] 106%

Cc1c(C(=O)O)c(=O)n(-c2ccccc2)n1C
inactive: [1] 107% | [2] 112% | [3] 109% | [4] 111% | [5] 115% | [6] 101% | [7] 113% | [8] 108% | [9] 99.5% | [10] 122% | [11] 116% | [12] 103% | [13] 105% | [14] 89.6% | [15] 123% | [16] 109% | [17] 98.3% | [18] 108% | [19] 113%

NNc1ccccc1C(=O)O
inactive: [1] 99.1% | [2] 105% | [3] 89.4% | [4] 113% | [5] 107% | [6] 99.1% | [7] 103% | [8] 107% | [9] 101% | [10] 118% | [11] 102% | [12] 116% | [13] 116% | [14] 87.9% | [15] 110% | [16] 98.9% | [17] 110% | [20] 98.1% | [19] 107%

O=c1[nH]c(O)c(/C=C2/C=Nc3ccccc32)[nH]1
inactive: [1] 81.2% | [2] 95.3% | [3] 77.4% | [4] 104% | [5] 103% | [6] 83.4% | [7] 91.2% | [8] 95.7% | [9] 96.6% | [10] 111% | [11] 104% | [12] 95% | [13] 98.3% | [14] 68.7% | [15] 99.9% | [16] 87% | [17] 106% | [20] 86% | [18] 58.2% | [19] 73.7%

N#CCCN(CCCN1CCOCC1)CN1C(=O)c2ccccc2C1=O
inactive: [1] 104% | [2] 107% | [3] 87.7% | [4] 110% | [5] 100% | [6] 105% | [7] 96.8% | [8] 107% | [9] 101% | [10] 101% | [11] 118% | [12] 107% | [13] 108% | [14] 77.2% | [15] 103% | [16] 113% | [17] 98.6% | [18] 106% | [19] 90.9%

CCCCCCCCCCCCCCCCC1CC(=O)OC1=O (centres undefined)
inactive: [1] 107% | [2] 109% | [3] 101% | [4] 105% | [5] 96.4% | [6] 98.9% | [7] 103% | [8] 102% | [9] 103% | [10] 105% | [11] 113% | [12] 96.9% | [13] 101% | [14] 93.5% | [15] 107% | [16] 110% | [17] 97.9% | [18] 96.5% | [19] 118%
